Measured values published in ChEMBL document CHEMBL2218924, “A broad activity screen in support of a chemogenomic map for kinase signalling research and drug discovery” (Biochem J, 2013).

Target: Tyrosine-protein kinase HCK (Homo sapiens) (UniProt P08631)
Settings: at 1 µM

Chain of Tyrosine-protein kinase HCK (Homo sapiens) (P08631 2-526 limits assumed): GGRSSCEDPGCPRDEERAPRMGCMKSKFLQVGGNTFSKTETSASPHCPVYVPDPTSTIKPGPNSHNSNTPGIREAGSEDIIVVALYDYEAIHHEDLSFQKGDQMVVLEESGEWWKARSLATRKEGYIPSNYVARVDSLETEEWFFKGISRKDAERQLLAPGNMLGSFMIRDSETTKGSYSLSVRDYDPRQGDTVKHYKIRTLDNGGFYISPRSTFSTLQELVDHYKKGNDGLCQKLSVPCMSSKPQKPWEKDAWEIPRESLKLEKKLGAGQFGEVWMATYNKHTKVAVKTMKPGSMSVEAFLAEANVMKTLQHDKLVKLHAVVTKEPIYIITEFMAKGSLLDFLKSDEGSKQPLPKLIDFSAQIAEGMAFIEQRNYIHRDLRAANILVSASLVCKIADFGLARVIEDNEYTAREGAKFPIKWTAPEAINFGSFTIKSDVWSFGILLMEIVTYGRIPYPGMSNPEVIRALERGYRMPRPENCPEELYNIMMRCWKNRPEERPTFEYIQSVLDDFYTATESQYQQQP

Compound | residual activity
COc1ccc(CNC(=O)Nc2ncc([N+](=O)[O-])s2)cc1 | 13%
O=c1cc(N2CCOCC2)oc2c(-c3ccccc3)cccc12 | 66%
Cn1sc(=O)n(Cc2ccccc2)c1=O | 75%
CCOc1nc(NC(=O)Cc2cc(OC)ccc2OC)cc(N)c1C#N | 78%
Nc1nc(Nc2ccc(S(N)(=O)=O)cc2)nn1C(=O)c1c(F)cccc1F | 71%
N#C/C(=C\c1ccc(O)c(O)c1)C(=O)NCc1ccccc1 | 78%
Nc1n[nH]c2nc3ccccc3nc12 | 75%
Fc1ccc(-c2nc3n(c2-c2ccncc2)CCS3)cc1 | 95%
COc1cc2c(cc1OC)-c1n[nH]c(Nc3cccc(F)c3)c1C2 | 22%
CCOC(=O)c1c(C)[nH]c(/C=C2\C(=O)Nc3ccccc32)c1C | 77%
CSc1nc(-c2ccc(F)cc2)c(-c2ccnc(NC(C)c3ccccc3)c2)[nH]1 (stereo not given) | 85%
NCCNc1ncc(C(N)=O)c(Nc2cccc(C(F)(F)F)c2)n1 | 78%
O=C1Cc2c([nH]c3ccc([N+](=O)[O-])cc23)-c2ccccc2N1 | 41%
CN([C@@H](Cc1ccc(OS(=O)(=O)c2cccc3cnccc23)cc1)C(=O)N1CCN(c2ccccc2)CC1)S(=O)(=O)c1cccc2cnccc12 | 86%
COc1cc2ncnc(Nc3cccc(Cl)c3)c2cc1OC | 48%
COc1ccc(-c2cnc3c(-c4ccsc4)cnn3c2)cc1 | 59%
Cc1cc(C)c(/C=C2\C(=O)Nc3ccccc32)[nH]1 | 60%
COc1cc2nccc(Oc3ccc(NC(=O)Nc4cc(C)on4)c(Cl)c3)c2cc1OC | 7%
O=C(c1ccccc1)c1ccc(N2CCOCC2)cc1O | 83%
NC(=O)c1ccc(-c2nc(-c3ccc4c(c3)OCCO4)c(-c3ccccn3)[nH]2)cc1 | 68%
O=C1NC(=O)C(c2cn(CCCn3ccnc3)c3ccccc23)=C1Nc1ccccc1 | 80%
O=C(Nc1ccc(Cl)cc1)c1ccccc1NCc1ccncc1 | 80%
CCCCc1c(-c2ccc(O)cc2)[nH]c2nccnc12 | 64%
O=C1Nc2ccccc2/C1=C\c1c(Cl)[nH]c2ccccc12 | 79%

Target: Tyrosine-protein kinase HCK (Homo sapiens) (UniProt P08631)
Settings: at 10 µM

Compound | residual activity
COc1ccc(CNC(=O)Nc2ncc([N+](=O)[O-])s2)cc1 | 12%
O=c1cc(N2CCOCC2)oc2c(-c3ccccc3)cccc12 | 58%
O=C(Nc1nc2ccccc2n1CCN1CCOCC1)c1cccc([N+](=O)[O-])c1 | 77%
Cn1sc(=O)n(Cc2ccccc2)c1=O | 64%
CCOc1nc(NC(=O)Cc2cc(OC)ccc2OC)cc(N)c1C#N | 71%
COc1ccc(COc2ccc(Cc3cnc(N)nc3N)cc2OC)cc1 | 65%
Nc1nc(Nc2ccc(S(N)(=O)=O)cc2)nn1C(=O)c1c(F)cccc1F | 25%
N#C/C(=C\c1ccc(O)c(O)c1)C(=O)NCc1ccccc1 | 70%
Nc1n[nH]c2nc3ccccc3nc12 | 60%
Fc1ccc(-c2nc3n(c2-c2ccncc2)CCS3)cc1 | 94%
O=C1Cc2c([nH]c3ccc(Br)cc23)-c2ccccc2N1 | 28%
COc1cc2c(cc1OC)-c1n[nH]c(Nc3cccc(F)c3)c1C2 | 6%
CCOC(=O)c1c(C)[nH]c(/C=C2\C(=O)Nc3ccccc32)c1C | 74%
CSc1nc(-c2ccc(F)cc2)c(-c2ccnc(NC(C)c3ccccc3)c2)[nH]1 (stereo not given) | 51%
NCCNc1ncc(C(N)=O)c(Nc2cccc(C(F)(F)F)c2)n1 | 22%
Nc1nccc(-c2c(-c3ccc(F)cc3)ncn2C2CCNCC2)n1 | 53%
O=C1Cc2c([nH]c3ccc([N+](=O)[O-])cc23)-c2ccccc2N1 | 28%
CN([C@@H](Cc1ccc(OS(=O)(=O)c2cccc3cnccc23)cc1)C(=O)N1CCN(c2ccccc2)CC1)S(=O)(=O)c1cccc2cnccc12 | 61%
O=c1c(-c2ccc(F)cc2)c(-c2ccncc2)[nH]n1-c1ccc(Cl)cc1 | 61%
COc1cc2ncnc(Nc3cccc(Cl)c3)c2cc1OC | 13%
COc1ccc(-c2cnc3c(-c4ccsc4)cnn3c2)cc1 | 76%
Cc1cc(C)c(/C=C2\C(=O)Nc3ccccc32)[nH]1 | 25%
COc1cc2nccc(Oc3ccc(NC(=O)Nc4cc(C)on4)c(Cl)c3)c2cc1OC | 2%
O=S(=O)(NCCNC/C=C/c1ccc(Br)cc1)c1cccc2cnccc12 | 72%
O=C(c1ccccc1)c1ccc(N2CCOCC2)cc1O | 75%
NC(=O)c1ccc(-c2nc(-c3ccc4c(c3)OCCO4)c(-c3ccccn3)[nH]2)cc1 | 66%
